High-throughput results from PubChem BioAssay.
Hits are enriched below; roughly 2.1% of the tested compounds scored in any of these assays.
PABP FP inh: blocks human PABP binding to poly(A) RNA | P11940 | 290,000 tested, 1% active | inhibition, % at 35 µM | fluorescence polarization;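 also: calls also rest on retests at 20 µM and on dose response follow-up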
MLLE-PAM2 inh: inhibitors of microRNA-mediated deadenylation, human PABP1 MLLE binding; P11940; GST-MLLE / FITC-PAM2 fluorescence polarization; inhibition, % at 20 µM; 360,000 tested, 0.36% active; in the data active = inhibition above about 35%, passing the limit was not always enough
NRP1-CendR mod: alters CendR peptide binding to human NRP-1. O14786. FAM-RPARPAR peptide binding to NRP-1, fluorescence polarization. inhibition, % at 25 µM. 360,000 tested, 0.85% active. AID 602438;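 active = inhibition or corrected inhibition above about 18%, plus a signal ratio from 0.5 to 1.5, limit read from the data, passing the limit was not always enough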
eIF4H FP inh: inhibitors of RNA binding by human eIF4H; inhibition, % at 35 µM; 290,000 tested, 0.94% active; eIF4H fluorescence polarization binding assay; AID 2012; Q15056;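 also: calls also rest on retests at 20 µM and on dose response follow-up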
Large screens that a line does not name were inactive. Unless noted, no rule for the calls is given here.

Cc1ccc(CCNC(=O)Cn2ncc3c([nH]c4ccccc43)c2=O)cc1	none
CC(C)CNc1nc(=S)nc(N(C)C)[nH]1	MLLE-PAM2 inh 43
CS(=O)(=O)N(CC(=O)Nc1ccccc1-c1ccccc1)c1ccccc1	none
COc1ccc(-c2csc(C(O)c3ccccc3)n2)cc1 (stereo unspecified)	none (no result: PABP FP inh, eIF4H FP inh)
COc1ccc(S(=O)(=O)Nc2ccc3c(c2)OCO3)cc1C(=O)O	none
OCC1(Cc2cccc(C(F)(F)F)c2)CCN(Cc2cc(F)cc(F)c2)CC1	none
COc1cc(C#N)ccc1OC(=O)Cc1cc(OC)c(OC)c(OC)c1	NRP1-CendR mod 24.7
COc1cc(C(=O)N(C)CC(=O)Nc2cccc(F)c2)ccc1OCc1ccccc1	none (no result: PABP FP inh, eIF4H FP inh)
Cc1ccc(/C=N/NC(=O)Cn2cnc3ccccc32)cc1	PABP FP inh 0.3, eIF4H FP inh 89
CC1CCN(c2ccc(NC(=S)NC(=O)c3ccco3)cc2)CC1	none
COC(=O)c1cc2c(n1S(=O)(=O)c1ccc(C)cc1)C(=O)C(=O)c1[nH]cc(C(=O)OCc3ccccc3)c1-2	NRP1-CendR mod 27 (no result: PABP FP inh, eIF4H FP inh)
O=C(Cc1ccc(Cl)cc1)NNC(=S)NC(=O)c1cccs1	NRP1-CendR mod 37
COc1ccccc1-c1cnc(C(O)c2ccc(C(C)(C)C)cc2)[nH]1 (stereo unspecified)	none (no result: PABP FP inh, eIF4H FP inh)
O=C(c1cc2ccccc2oc1=O)N(Cc1ccccc1F)C1CCS(=O)(=O)C1 (stereo unspecified)	none
Clc1ccc(CN2CC[C@H]3C=CCc4cccc(c43)C2)cc1	none (no result: PABP FP inh, eIF4H FP inh)
COc1ccc(NS(=O)(=O)c2ccc(C(=O)N3CCN(c4ccc(F)cc4)CC3)cc2)cc1	none (no result: PABP FP inh, eIF4H FP inh)
CN1CCCCc2c1[nH]c1ccccc1c2=O	PABP FP inh 69, eIF4H FP inh 59
CCOC(=O)C1=C(COC(=O)c2ccc(C)c(S(=O)(=O)N3CCOCC3)c2)NC(=O)NC1C (stereo unspecified)	none (no result: PABP FP inh, eIF4H FP inh)
CC(Cc1c[nH]c2ccccc12)C(=O)O (stereo unspecified)	PABP FP inh 48
Cc1nn(CCc2nc(-c3ccco3)cs2)c2[nH]c(=O)cc(C(F)(F)F)c12	PABP FP inh 58.4, eIF4H FP inh 45.4
CCC(=O)N1CCN(c2ccccc2NC(=O)c2ccc(-c3cccc([N+](=O)[O-])c3)o2)CC1	none
CCOc1ccc(/C=C(\C#N)C(=O)NCC2CCCO2)cc1OCC (stereo unspecified)	none
COc1ccccc1N1CCN(C(=O)C(C)CS(=O)(=O)c2ccc3c(c2)NC(=O)CS3)CC1 (stereo unspecified)	eIF4H FP inh 56
COc1ccccc1C(=O)NCCC(=O)Nc1ccncc1	none (no result: PABP FP inh, eIF4H FP inh)
CC(C)n1c(SCC(=O)Nc2nncs2)nnc1-c1ccco1	PABP FP inh 41.1, eIF4H FP inh 72.4 (no result: MLLE-PAM2 inh, NRP1-CendR mod)
COc1ccc(C(C(=O)NC2CCCC2)n2c(-c3cccs3)nc3ccccc32)cc1 (stereo unspecified)	none (no result: PABP FP inh, MLLE-PAM2 inh, eIF4H FP inh)
Cc1ccccc1-n1ncc2c1CC(C)(C)CC2NC(=O)CCN1CCCCC1=O (stereo unspecified)	none
COc1cc(Nc2nc3ccccc3n3nnnc23)cc(OC)c1OC	PABP FP inh 86.6, eIF4H FP inh 79.9
CCOC(=O)C1(C)CCCN1C(=O)c1snnc1C (stereo unspecified)	none (no result: PABP FP inh, eIF4H FP inh)
COCc1cc(=O)[nH]c(SCCS(=O)(=O)c2ccc(Cl)cc2Cl)n1	MLLE-PAM2 inh 38
C#CCOCCOCCOCCNc1nc(N2CCN(C(=O)[C@H]([C@@H](C)CC)n3cc([C@@H](N)CC(C)C)nn3)CC2)nc(N2CCN(C(=O)[C@H](CCCCN)n3cc([C@@H](N)C(C)CC)nn3)CC2)n1 (stereo partly specified)	none
COc1ccc(OC)c(Nc2nc3nonc3nc2N2CCCCC2)c1	NRP1-CendR mod 49
CCN(CC)C(=O)CN1C(=O)/C(=C/c2ccccc2)SC1=S	NRP1-CendR mod 20
O=[N+]([O-])c1cccc(C(=S)N2CCN(c3ccccc3F)CC2)c1	MLLE-PAM2 inh 46
Cc1cc(C)n(CCc2nc(-c3ccco3)cs2)n1	PABP FP inh 34.9, eIF4H FP inh 51.3
O=c1c2c3c(sc2[nH]c(=S)n1Cc1ccco1)CCC3	PABP FP inh 58, eIF4H FP inh 81
C=CCC1(CC=C)CCCN1C(=O)c1cc(COc2cncc(Cl)c2)on1	none
C[C@@]12CCC=C[C@H]1[C@H](c1ccc(/C=C/c3ccccc3)cc1F)N(Cc1ccccc1)C2=O	NRP1-CendR mod 21
COc1ccc(S(=O)(=O)Cc2ccc(C(=O)O)o2)cc1	none
CC1CCCCN1c1nnc(NC(=O)c2cc(-c3ccc(Br)cc3)on2)s1 (stereo unspecified)	PABP FP inh active, eIF4H FP inh 87
C[C@@H]1[C@@H](Sc2ccccc2)CC(=O)O[C@@H]1c1ccc(-c2ccccc2)cc1	MLLE-PAM2 inh 44 (no result: PABP FP inh, eIF4H FP inh)
O=C(/C=C/c1cccc([N+](=O)[O-])c1)N1CCN(c2ccccc2F)CC1	none
CCCCCCN1C[C@H](n2cc(C3CC3)nn2)[C@@H](O)C[C@@H]1c1ccc(OC)cc1	none (no result: PABP FP inh, eIF4H FP inh)
COc1ccc(-c2c(-c3cc(OC)cc(OC)c3)n(C)c3ccc(-c4ccc(OC)nc4)cc23)cc1	none (no result: PABP FP inh, eIF4H FP inh)
Cc1no[n+]([O-])c1COc1ccc(/C=C2\NC(=S)NC2=O)cc1	PABP FP inh 50, eIF4H FP inh 56 (no result: MLLE-PAM2 inh, NRP1-CendR mod)
Nc1[nH]c(=O)[nH]c(=O)c1N=Cc1ccccc1	MLLE-PAM2 inh 68 (no result: PABP FP inh, eIF4H FP inh)
Cc1c(NC(=O)c2cnn3c(C(F)(F)F)cc(-c4ccco4)nc23)c(=O)n(-c2ccccc2)n1C	NRP1-CendR mod 23
c1cnc2ccc3ncccc3c2c1	none
Cc1ccc(S(=O)(=O)/N=C2/C=C(Sc3ncn[nH]3)C(=O)c3ccccc32)cc1	MLLE-PAM2 inh 50
Nc1cccn2c(-c3ccc(Cl)cc3)cnc12	eIF4H FP inh inconclusive
O=C(Nc1ccccc1F)C1CCN(S(=O)(=O)c2cccc3nonc23)CC1	none
Cc1cc(-n2c(=O)c(C#N)cc3c(=O)n4ccccc4nc32)no1	PABP FP inh 120.1, eIF4H FP inh 103.6
CS(=O)(=O)C1=NSC2=NC(=O)/C(=C\c3ccc(-c4ccccc4)o3)C(=N)N21	eIF4H FP inh 54 (no result: MLLE-PAM2 inh, NRP1-CendR mod)
COc1ccc(S(=O)(=O)N2CCCC(C(=O)N3CCOCC3)C2)cc1Cl (stereo unspecified)	none
COc1ccc(OC)c(/C=C/C(=O)N2C(=O)c3cccc(N)c3C2=O)c1	MLLE-PAM2 inh 40
CC(Oc1ccc(Cl)cc1Cl)C(=O)Nc1cccc(O)c1 (stereo unspecified)	none
N#Cc1ccccc1OCC(=O)OCC(=O)N1CCCC1	NRP1-CendR mod 19.1 (no result: PABP FP inh, eIF4H FP inh)
CN(CC(=O)Nc1cccc(F)c1)C(=O)CNS(=O)(=O)c1ccc(N(C)C)c([N+](=O)[O-])c1	MLLE-PAM2 inh 46 (no result: PABP FP inh, eIF4H FP inh)
COc1ccccc1-c1nnc(SCC(=O)O)n1-c1ccccc1	none
CN(C(=O)COC(=O)Cc1c(Cl)cccc1Cl)C1CCS(=O)(=O)C1 (stereo unspecified)	NRP1-CendR mod 26 (no result: PABP FP inh, eIF4H FP inh)
CCOC(=O)C1=NOC(Cn2cc(C#N)c(=O)n(C)c2=O)C1 (stereo unspecified)	NRP1-CendR mod 36
COc1ccccc1Nc1nc(N)nc(CN2CCCCC2)n1	PABP FP inh 89, eIF4H FP inh 2.7
COc1ccc(N2CCN(C(=O)c3ccc(NS(=O)(=O)c4ccc(F)c(F)c4)cc3)CC2)cc1	NRP1-CendR mod 51.2
